Source: PubChem BioAssay (National Center for Advancing Translational Sciences (NCATS))
Pf Dd2 inh: qHTS Primary assay for Inhibitors of Plasmodium falciparum Dd2 growth in vitro. 4.3% of 120,000 active. Potency, µM (series often up to 28.9 µM), hits mostly inhibitors. P. falciparum Dd2 growth, SYBR Green, 72 h; active = well fitted inhibition curve with a large enough effect; also: nearly all actives have a fitted effect of over 65% in size
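Readout: SYBR Green fluorescence, 485 nm excitation, 535 nm emission, after ~16 h lysis at 37C. Before that, Dd2-infected red cells (2.5% hematocrit) grew 72 h with compound, 29 uM top final concentration.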
Large screens that a line does not name were inactive. The full list was thinned out, with hits kept by preference.

O=C(C1CC1)N1CCCCCCn2c(nnc2-c2ccc(F)cc2)CC1	none
COCCCNC(=O)c1ccc(-n2c(-c3ccccc3)cc3c2CCCCC3)cc1	Pf Dd2 inh 5.01µM
Cc1ccc(CCNC(=O)c2ccc3c(c2)N(Cc2ccc(F)cc2)CCS3)cc1	none
O=C1CC(c2ccccc2)N(C(=O)CNC(=O)c2n[nH]c3ccccc23)CCCCCN1 (centres undefined)	none
COc1ccc2[nH]c3c(c2c1)CCNC31CCN(C2CCCC2)CC1	none
CSCCNC(=O)c1coc(COc2cccc(C(F)(F)F)c2)n1	none
COc1ccc(OC)c(C2NC(=O)NC(C)=C2C(=O)Nc2cc(C)cc(C)c2)c1 (centres undefined)	none
COc1ccccc1C(=O)N1CCC(CC(=O)NCc2ccccc2)C1 (centres undefined)	none
CN1CC2(CCN(C(=O)N3CCOCC3)CC2)CC(c2ccccc2)C1=O (centres undefined)	none
CC(=O)c1ccc(NC(=O)c2cc(C)nn2-c2ccccc2)cc1	none
CCOCCOC1CCN(C(=O)NCCc2ccccc2)CC1	none
COCc1ccc(C(=O)N2CC[C@@H](NC(=O)c3ccncc3)[C@H](O)C2)o1	none
Cc1ccsc1C(=O)NCCc1noc(-c2cccnc2)n1	none
Cc1cccc(C)c1-n1ncc(C(=O)NCc2ccc3c(c2)OCO3)c1C1CCN(C(=O)OC(C)(C)C)CC1	none
CCOc1ccccc1NC(=O)CSc1nc2cc(OC)c(OC)cc2c2nc(CCn3c(C)nc4ccccc43)nn12	Pf Dd2 inh 3.2µM
CCOC(=O)c1c(NC(=O)c2ccc(OC)c(OC)c2)sc2c1CCCCC2	none
O=C(Nc1ccc2c(c1)OCCO2)[C@H]1CN(Cc2ccccc2)C[C@H]1C(=O)O	none
CCc1ccc(CN2CCc3nc(N4CCN(c5ccccc5F)CC4)ncc3C2)cc1	Pf Dd2 inh 8.9µM
CC(C)(C)c1ccc(C(=O)N2CCN(CCc3ccccn3)CC2)cc1	none
C=CCOC(=O)Nc1nc2c(s1)C[C@@H]1[C@](C)(CO)[C@H](O)CC[C@@]1(C)[C@@H]2CC(=O)NC(C)C	none
O=C(NCc1nc(-c2cccc(F)c2)c(-c2ccccn2)[nH]1)[C@@H]1C[C@@H](O)CN1	none
CCOc1ccccc1NC(=O)CSc1nc2c(oc3ccccc32)c(=O)n1Cc1ccco1	none
O=C1CCC(C(=O)N2CCc3nc(-c4cccc(F)c4)[nH]c3C2)NC(=O)N1 (centres undefined)	none
CCOC(=O)CSc1nc2ccc(NC(=O)c3ccc(C)cc3)cc2s1	none
O=C(O)c1cccc(-c2cnc3ccccc3c2)c1	none
COc1ccc(Nc2oc(-c3ccc(COc4ccccc4C)o3)nc2C#N)cc1	Pf Dd2 inh 11µM
CC(=O)N[C@H]1C[C@@H](Cc2cc(CC(C)C)on2)C1(C)C	none
COC(=O)NC1CCN(c2nc3ncccc3o2)CC1	none
COc1ccc(C2C=C(c3cccc(OC)c3)Nc3c(C(=O)Nc4ccccc4)cnn32)cc1 (centres undefined)	Pf Dd2 inh 12.6µM
CCOCC(=O)N1CCN(C(=O)N2CC3CC(C2)[C@H]2CCCC(=O)N2C3)CC1 (some centres undefined)	none
Cc1nonc1CC(=O)N1C[C@@H](NS(=O)(=O)N(C)C)[C@H](C(C)C)C1	none
COc1cccc(NC(=O)COc2ccc(-c3nnc4n3CCCC4)cc2)c1	Pf Dd2 inh 2.8µM
CCSC1=NC2(CCN(C(=O)NC3CCCCC3)CC2)N=C1c1ccc(OC)cc1	Pf Dd2 inh 7.1µM
COc1cc(-c2nc(CN3CCSCC3)c(C)o2)ccc1F	none
COc1ccc(CCN2C(=O)N(c3ccc(F)cc3)C(=O)C2CC(=O)Nc2ccccc2)cc1OC (centres undefined)	none
COc1ccc(F)cc1-c1ccc(CN)cc1	none
COc1ccc(OCC2(C)COc3ccc(C(=O)NCc4cccc(F)c4)cc3N2)cc1 (centres undefined)	none
Cc1cnc(CCNC(=O)C2(c3ccccc3)CC2)n1C1CCCCCC1	Pf Dd2 inh 2.2µM
Cc1nc2scc(CC(=O)NCC(C)C)n2c(=O)c1-c1cc(C)n(-c2ccc(C(C)C)cc2)n1	none
COC(=O)c1c(NC(=O)COc2cc(C)c(Cl)c(C)c2)sc2c1CCCC2	none
O=C(COc1ccccc1)N1CCC2(CCC(=O)N(Cc3ccccc3)CC2)CC1	none
COCc1cc(CC2(NCc3ccc(F)cc3)COC2)no1	none
COc1ccccc1C(O)c1nc(Nc2cccc(F)c2)n[nH]1 (centres undefined)	none
O=C(CCc1ccc2c(c1)OCO2)N[C@H](c1cccs1)C1CC(O)C1 (some centres undefined)	none
Cc1cc(N2CCCCC2)nc2ccc(NC(=O)CCC(=O)N3CCN(c4ccccc4)CC3)cc12	none
COc1cc(N2C(=O)CSC23C(=O)N(Cc2ccc(C)cc2)c2ccccc23)cc(OC)c1OC (centres undefined)	none
Cc1cnc(C)c(-c2cc(O)c3c(c2)CN(CC2CNC(=O)O2)CCO3)n1 (centres undefined)	none
Cc1ccc(S(=O)(=O)N2C[C@@H](F)C[C@H]2C(=O)N2CCOCC2)cc1F	none
NCc1ccc(-c2cccc(Cl)c2)cc1	Pf Dd2 inh 10µM
CCCN1CC2(CCN(C)CC2)CC1C(=O)N(C)Cc1ccn[nH]1 (centres undefined)	none
COC(=O)c1cc(NC(=O)c2cc3sccc3n2Cc2ccc(Cl)cc2)cc(C(=O)OC)c1	Pf Dd2 inh 11.2µM
C[C@]1(O)CCN(C(=O)c2ccc3c(c2)CCCC3)C[C@@H]1O	none
Cc1cc(N2CCCN(Cc3cnn4c(C)cc(C)nc34)CC2)ccn1	none
CC1=NS(=O)(=O)N(C)C=C1C(=O)OCc1nc(-c2cccc(C)c2)no1	none
Cc1cc(C)cc(C(=O)N2CCC[C@H]2c2nc(-c3ccccc3)no2)c1	none
Cn1nc(-c2ccccc2F)c2cc(C(=O)NCc3ccc(Cl)cc3)sc21	none
CCCCN1C(=O)C(O)(c2c(C)[nH]c3ccccc23)c2cc(Br)ccc21 (centres undefined)	Pf Dd2 inh 11.2µM
NC(=O)c1nc(CN2CCCC(C(=O)Nc3cccc(-n4cccn4)c3)C2)no1 (centres undefined)	none
CN(C)C(C(=O)N1CCN(Cc2nccn2C)CC1)c1cccc(F)c1 (centres undefined)	none
Cc1nc(CN2CCN(c3cc(C4CC(O)C4)ncn3)CC2)cs1 (centres undefined)	none
CC(C)(C)OC(=O)N1CCC(c2c(C(=O)N3CCN(c4ncccn4)CC3)cnn2-c2ccc(F)cc2F)CC1	none
CCOc1ccccc1NC(=O)c1c(NCc2ccc(C)o2)sc2c1CCC(C)C2 (centres undefined)	none
Cn1cnc(C(=O)N[C@@H]2[C@@H](Cc3ccccc3)[C@H]3OCC[C@@H]23)c1	none
Cc1ccc(/C=C/c2onc(C)c2S(=O)(=O)N2CCC(C(=O)Nc3ccc(Br)c(C)c3)CC2)cc1	none
COc1ccccc1NC(=O)Cn1ccn2nc3c(c2c1=O)CCCC3	none
Cc1ccc(C(=O)NC2CCN(c3cc(-c4ccccc4)[nH]n3)C2)s1 (centres undefined)	none
CCOC(=O)c1ccc(NC(=O)Cn2cc(C(=O)c3cccs3)c3ccccc32)cc1	none
CC1(c2ccccc2)N(Cc2ccccc2)C(=O)OC12CCN(C(=O)COc1ccccc1)CC2 (centres undefined)	none
O=C(c1cc2n(n1)CC(c1ccc3c(c1)OCO3)OC2)N1CCCCC1 (centres undefined)	none
O=C(c1ccccc1)N1CCCC(N2CCN(c3cccc(C(F)(F)F)c3)CC2)C1 (centres undefined)	none
Cc1cccc(NC(=O)c2c(NC(=O)c3ccco3)sc3c2CCC(C(C)(C)C)C3)c1 (centres undefined)	Pf Dd2 inh 7.1µM
CSc1ccc(CCNc2ncnc3onc(C)c23)cc1	Pf Dd2 inh 8.9µM
